Data from PubChem BioAssay AID1259416 (Broad Institute, 2018).
Among all 69,000 compounds or so, about 2,600 (3.8%) were called active. What follows is part of a selection rich in actives, with near analogues and random picks from the rest. Values without a mark were called inactive. Cut-off read from the data, not from the text of the source: active = activity change below about -70% (passing the limit was not always enough); inconclusive = no clear call, values can overlap the other calls.

Experiment: T. gondii growth inhibition with IFN-gamma, primary screen, cell-based (AID 1259416);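 note: host cells are HeLa cells infected with Toxoplasma gondii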
Details: Toxoplasma gondii growth in IFN-gamma-treated host cells; active compounds read low; concentration not given here

Row | Compound | activity change, negative = inhibition
1 | CCn1c(=O)c(-c2nc(-c3ccc(F)c(Cl)c3)no2)c(O)c2ccccc21 | -48.5%
2 | CN(C)S(=O)(=O)c1ccc2c(c1)cc(C(=O)NCCC1=CCCCC1)n2Cc1ccncc1 | -54.8%
3 | Brc1ccc(CSc2cccc3cccnc23)cc1 | -110% (active)
4 | O=S(=O)(NC[C@H]1[C@H](c2ccccc2)[C@H](CO)N1CC1CC1)c1ccccc1 | 14.7%
5 | CNC(=O)c1sc2ccccc2c1C1CCC(CNS(=O)(=O)c2cnn(C)c2)CC1 (stereo unspecified) | -10.6%
6 | CN(CC1Cc2ccccc2O1)S(=O)(=O)NCc1ccccc1 (stereo unspecified) | 0.376%
7 | S=C(NCCCc1cnc[nH]1)NCCCN(Cc1ccc(Cl)c(Cl)c1)c1ccc(Br)cn1 | -78.1% (active)
8 | CC(Cc1ccco1)NC(=O)c1nc(Nc2ccccc2)c2ccccc2n1 (stereo unspecified) | -47%
9 | Cn1c(SCc2csc(C3CCCCC3)n2)nc2ccccc2c1=O | -80.1% (active)
10 | Nc1cccc(CCc2nc3ccccc3[nH]2)c1 | 22%
11 | Cc1nn(C)c(C)c1CCC(=O)NCc1ccccc1-n1ccnc1C | -6.3%
12 | C[C@@H](O)C#Cc1ccc([C@H]2[C@@H](CO)N3CCCCN(CC4CC4)C[C@@H]23)cc1 | -5.07%
13 | O=C(CC1CCN(Cc2ccccn2)CC1)Nc1ccc(OC2CCCC2)cc1 | -69.9%
14 | CCCn1cc(S(=O)(=O)NCC2CCC(c3ccc(C(N)=O)c(C)n3)CC2)c(C)n1 (stereo unspecified) | 19.4%
15 | Cc1ccsc1C(=O)Nc1ccc(-c2nc(Cn3cccn3)c(C)o2)cc1 | -12.6%
16 | COc1ccc(OCC(=O)N2CCC3(CC2)Nc2ccc(Cl)cc2-n2cccc23)cc1 | 25.9%
17 | CN(CCCC1CCCO1)Cc1ncc[nH]1 (stereo unspecified) | -1.64%
18 | CCOc1cccc(C2c3[nH]c4ccccc4c3CCN2C(=O)c2ccccc2)c1 (stereo unspecified) | -34.3%
19 | CCN(CC)c1ncnc2c1cnn2CC(=O)NCc1ccccc1 | -95.8% (active)

Row | Compound | activity change, negative = inhibition
20 | C[C@@H]1CN([C@H](C)CO)C(=O)c2cc(NC(=O)Cc3ccccc3)ccc2O[C@@H](C)CCCCO[C@@H]1CN(C)Cc1ccncc1 | 31.6%
21 | Cc1ccsc1CNc1cccc(C(=O)N(C)Cc2snnc2C)c1 | -4.49%
22 | COc1ccccc1NC(=O)c1nnn(Cc2nc(-c3cccc(OC)c3OC)oc2C)c1C | -83.3% (active)
23 | Cc1cccc(C(=O)N2CCC3(CC2)CC(CC(=O)NCC2CC2)c2ccccc2O3)n1 (stereo unspecified) | 0.492%
24 | CC(C)n1cnc2c(N3CCOCC3)nc(C3CCN(Cc4cccnc4)CC3)cc21 | 1.27%
25 | C/C=C/c1ccccc1[C@@H]1[C@@H](CO)N(C(=O)CN2CCOCC2)[C@H]1C#N | 18.7%
26 | CCCN1CCN(C(=O)c2nc(-c3cccc(F)c3)n3c2CCCCC3)CC1 | 3.76%
27 | O=C(c1nc2sccn2c1CN1CCC(c2ccccc2Cl)C1)N1CCCCC1 (stereo unspecified) | 1.45%
28 | O=C1c2cc(OCCN3CCCCC3)ccc2-c2ccc(OCCN3CCCCC3)cc21 | -90% (active)
29 | C=CCn1cc(-c2c(-c3ccccc3)ncn2CCc2ccccn2)cn1 | -1.4%
30 | O=C(Cn1ncc2c(N3CCN(c4ccccn4)CC3)ncnc21)Nc1cc(F)ccc1F | -34%
31 | O=C(CC1Nc2c3ccccc3nc(=S)n2C1=O)N1CCN(c2ccc(Cl)cc2)CC1 (stereo unspecified) | -16.2%
32 | COCC(=O)N1CCC2(CC1)C(=O)N(c1cncnc1)c1ccccc12 | -5.94%
33 | C[C@@H]1CN([C@H](C)CO)C(=O)c2cccc(NC(=O)c3ccc(-c4nccs4)cc3)c2O[C@@H]1CN(C)C(=O)Nc1ccc(C(F)(F)F)cc1 | -77.7% (active)
34 | CC1(C)Cc2cc(-c3cncn3CCNC3CCS(=O)(=O)C3)ccc2O1 (stereo unspecified) | 2.55%
35 | O=C(Cn1ncc2ccccc2c1=O)NCc1cc(Cl)c2c(c1)OCCCO2 | 23%
36 | CCC[C@H](NC(=O)/C(C#N)=C/c1cccc(Br)n1)c1ccccc1 | -72.2% (active)
37 | O=C(NCc1cccnc1)c1ccc(N2CCC(NC3C4CC5CC(C4)CC3C5)CC2)cc1 (stereo unspecified) | 5.88%
38 | CN(C)C(=O)[C@@]12CCCN(Cc3cccs3)C[C@@H]1CN(Cc1cnn(C)c1)C2 | -0.124%

Row | Compound | activity change, negative = inhibition
39 | CNC(=O)c1ccccc1Nc1nc(Nc2ccc(N3CCOCC3)cc2OC)ncc1Cl | -72.7% (active)
40 | c1cnc2c(-c3cc(N4CCOCC4)ncn3)cccc2c1 | 12.9%
41 | CCS(=O)(=O)N1CCC2(CC1)Nc1ccc(C)c(C)c1-n1cccc12 | 28%
42 | O=C(NCCc1nnc2n1CCNCC2)C1(c2ccccc2)CC12CCCC2 (stereo unspecified) | -3.83%
43 | CC(C)C(=O)Nc1cccnc1-c1ccc(C(C)N2CCOCC2)cc1 (stereo unspecified) | 0.361%
44 | CC(=O)c1c(C)nn(CCC(=O)N2CCC(c3ccccc3C(=O)O)C2)c1C (stereo unspecified) | 2.53%
45 | N#Cc1ccc(-c2ccc([C@@H]3[C@H]4CNC[C@@H]3N4Cc3ccc4c(c3)OCO4)cc2)cc1 | -70.6% (active)
46 | Cc1ccc(S(=O)(=O)Nc2cccc3c2O[C@H](CN(C)C(=O)Nc2ccc(C(F)(F)F)cc2)[C@@H](C)CN([C@@H](C)CO)C3=O)cc1 | 16.3%
47 | O=C(O)c1ccc(NC(=S)NCc2cccs2)cc1 | 33.4%
48 | Cc1ccc(-c2nnn(CC(=O)N(CC(=O)NC(C)(C)C)c3ccc(C(C)C)cc3)n2)o1 | -40.3%
49 | COc1cccc2[nH]c(C(=O)N3CCCC(c4cc(CN(C)C)n(C)n4)C3)cc12 (stereo unspecified) | 5.73%
50 | CC(C)(O)CC[C@@H](O)[C@](C)(O)[C@@H]1CC[C@@]2(O)C3=CC(=O)[C@@H]4C[C@@H](O)[C@@H](O)C[C@]4(C)[C@@H]3CC[C@]12C | 12.2%
51 | CSc1ccc(C2c3[nH]c4ccccc4c3CCN2C(=O)c2cc3ccccc3[nH]2)cc1 (stereo unspecified) | -96.3% (active)
52 | O=C(Nc1ccc(OCc2ccccc2)cc1)OCC1CN(Cc2ccccc2)CCO1 (stereo unspecified) | -88.7% (active)
53 | Cc1cccc(C)c1NC(=O)c1nnn(Cc2nc(-c3ccccc3)oc2C)c1C | -62.3%
54 | CCCCc1ccc(S(N)(=O)=O)cc1 | -51.9%
55 | COc1cccc(-n2c(=O)c(C(=O)NC(C)c3ccccc3)c(O)c3cccnc32)c1 (stereo unspecified) | -12.7%
56 | CC(=O)NC1(c2ccc(F)cc2)CCN(Cc2ccc(Oc3ncccn3)cc2)CC1 | 9.39%
